The results in this text go back to PubChem BioAssay AID686940 (The Scripps Research Institute Molecular Screening Center, 2013).

SMILES strings stand for the structures. Out of some 370,000 compounds screened, about 2,600 (0.7%) were called active. The entries come from a sample that favours actives as a whole. Unmarked numbers belong to inactive results.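 How the source made its calls: active means inhibition above a per-plate cutoff, mean inhibition of test wells between control levels plus 3 SD (cut at about 38% in these data); inactive means the rest.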

Chain of COUP transcription factor 2 (Homo sapiens) (P24468 whole entry, looked up): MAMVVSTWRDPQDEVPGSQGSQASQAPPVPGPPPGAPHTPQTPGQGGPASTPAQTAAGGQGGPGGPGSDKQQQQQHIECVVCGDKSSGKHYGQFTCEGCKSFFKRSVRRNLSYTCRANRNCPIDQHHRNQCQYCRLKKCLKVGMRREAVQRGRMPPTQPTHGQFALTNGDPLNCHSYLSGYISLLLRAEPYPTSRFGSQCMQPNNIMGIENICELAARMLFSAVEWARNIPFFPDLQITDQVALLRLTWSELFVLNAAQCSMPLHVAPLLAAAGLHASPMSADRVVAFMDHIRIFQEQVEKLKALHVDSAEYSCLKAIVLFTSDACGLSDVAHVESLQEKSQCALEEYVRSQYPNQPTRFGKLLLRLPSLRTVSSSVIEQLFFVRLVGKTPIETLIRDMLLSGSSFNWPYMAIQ

The assay concerns the target COUP transcription factor 2 (Homo sapiens) (UniProt P24468). Description: COUP-TFII reporter suppression in human cells – cell-based, luciferase reporter, HEK293T, luminescence, primary screen (AID 686940).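 Further: cells cotransfected with COUP-TFII expression vector driving the NGFI-A reporter; 0% = median of COUP-TF2 test wells and 100% = reporter-only cells.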 The note with it: HEK293T NGFI-A luciferase reporter, at 8.6 µM, stronger effect = higher value.
As to `COc1ccc(CCNC(=O)CSc2nc3c([nH]2)c(=O)n(C)c(=O)n3C)cc1`, the inhibition was -4.66%.

Regarding `COc1ccc(CC(=O)Nc2nc(-c3ccc(F)c(F)c3)cs2)cc1OC`, the inhibition is 64.1% (active).

`O=C(NCc1ccc(Cl)cc1)C1CCN(S(=O)(=O)c2cccs2)CC1`: the inhibition was 5.16%.

For the compound `Clc1c(OCCCn2ccnc2)ccc2ccccc12`, the inhibition is -3.68%.

As for `COc1ccc(-n2c(SCC(=O)Nc3ccc(C)c(Cl)c3)nc3ccccc3c2=O)cc1`, the inhibition is 2.13%.

Turning to `CCc1ccccc1OCC(=O)Nc1ccc(C)c(S(=O)(=O)N2CCCCCC2)c1`, the inhibition is 16.9%.

With `CN(O)C(=S)c1ccccc1`, the inhibition is 43.2% (active).

As for `C=CCN1[C@@H](Cc2ccccc2)COc2cccc(N3CCSCC3)c2S1(=O)=O`, the inhibition is 5.82%.

Regarding `COc1ccc(CNc2ncnc3ccccc23)cc1`, the inhibition is 56.7% (active).

For the compound `O=C(CN1CCC(NC(=O)NCc2ccccc2)CC1)Nc1ccc2c(c1)OCCO2`, the inhibition was -8.81%.

Regarding `C[C@H](C(=O)N(C)c1ccccc1)[C@@H](O)c1ccc(Cl)cc1`, the inhibition is -16.9%.

For the compound `CCOC(=O)C1(CCOc2ccccc2)CCN(Cc2cc(OC)cc(OC)c2)CC1`, the inhibition is 43.4% (active).

As to `CC1CCN(c2ccc(C(=O)O)cc2NS(=O)(=O)c2ccc(Br)s2)CC1`, the inhibition is -3.26%.

In the case of `O=S1(=O)c2c(NCc3ccco3)cccc2Oc2ccccc2CN1Cc1cn(Cc2cccc(C(F)(F)F)c2)nn1`, the inhibition is -1.36%.

On to `CCOC(=O)N1CCN(C(=O)C2CCCN(c3ncnc4c3sc3cccc(F)c34)C2)CC1` (stereo unspecified), for which the inhibition was -4.38%.

Consider `O=C(CN1C(=O)c2ccccc2S1(=O)=O)N1CCc2ccccc21`, for which the inhibition was 57.8% (active).

In the case of `Fc1ccc(-c2csc(-c3ccc(C4SCCS4)cc3)n2)cc1F`, the inhibition was 3.02%.

For the compound `O=C(CSc1nnc(COc2ccccc2)n1-c1ccc(Cl)cc1)Nc1ccc2c(c1)OCO2`, the inhibition is 7.15%.

On to `C#CCCN([C@H](C(=O)OC)C(C)C)S(=O)(=O)c1ccc(F)cc1Br`, for which the inhibition is 17.9%.

`Cc1csc(NC(=O)CN2CCCCCC2)n1`: the inhibition was 4.1%.

Take `COc1ccnc(NC(=S)N2CCN(c3ncc(C(F)(F)F)cc3Cl)CC2)c1`: the inhibition is -6.96%.

With `CN(C)CC(=O)N[C@@H]1C[C@@H]2O[C@H](CO)CC[C@@H]2O[C@@H]1CCc1ccc(C#Cc2ccccc2)cc1`, the inhibition is 27.3%.

With `CCCOc1ccc(F)cc1-c1cc(C(=O)Nc2ccc(F)cc2)[nH]n1`, the inhibition is -7.05%.

In the case of `Cc1sc2nc(SCC(=O)c3ccc(O)c(O)c3)n(Cc3ccco3)c(=O)c2c1C`, the inhibition is 7.6%.

For `O=C(CCC(=O)N1CCN(S(=O)(=O)c2ccc(Cl)cc2)CC1)NCc1cccc(C(F)(F)F)c1`, the inhibition is 53% (active).

As for `CC(C)(CNC(=O)c1ccc(Cl)c(S(=O)(=O)N2CCc3ccccc3C2)c1)N1CCOCC1`, the inhibition is 65% (active).

For the compound `C[C@H]1CCC/C=C/C(=O)c2c(O)cc(O)cc2CC(=O)O1`, the inhibition was 38.3% (active).

Take `O=C(NCCc1ccc(F)cc1)c1ccc(S(=O)(=O)N2CCCCC2)cc1`: the inhibition was -1.06%.

Take `O=C(c1cc(C(=O)N2CCN(c3ccc(F)cc3)CC2)cc([N+](=O)[O-])c1)N1CCN(c2ccc(F)cc2)CC1`: the inhibition is 58.1% (active).

Take `COc1cc(C(=O)NCC(=O)N2CC=C(c3ccccc3)CC2)cc(OC)c1OC`: the inhibition is 9.83%.

Regarding `CN[C@H]1C[C@H]2c3cc(N4CCOCC4)ccc3CCN2C[C@H]1[C@H](C)O`, the inhibition was -0.62%.

For the compound `C[C@@H]1CN([C@@H](C)CO)C(=O)c2cccc(NC(=O)Nc3cccc4ccccc34)c2O[C@H]1CN(C)S(=O)(=O)c1ccccc1F`, the inhibition was 11.9%.

In the case of `COC(=O)[C@]12C[C@H](CC(=O)N3CCOCC3)C(=O)N(Cc3ccc(Cl)cc3Cl)C1=C[C@H](COCc1ccccc1)O[C@@H]2C`, the inhibition was -11.3%.

With `CCc1cc2c(NC(Cc3ccccc3)C(=O)O)ncnc2s1` (stereo unspecified), the inhibition was -1.84%.

On to `CCOC(=O)[C@]12CCCCC/C=C\1N(Cc1ccc(OC)cc1)C(=O)[C@H]2CC(=O)N1CCOCC1`, for which the inhibition is 13.5%.

Regarding `Cc1nn(C(C)C(=O)NCCC2=CCCCC2)c(=O)c2nn(-c3ccccc3)c(C)c12` (stereo unspecified), the inhibition was -2%.

Regarding `COc1ccc(CNC(=O)C(C)n2nc(C)c3c(C)n(-c4ccccc4)nc3c2=O)c(OC)c1` (stereo unspecified), the inhibition was 10.4%.

`Cc1ccc(C)c(NC(=O)CCS(=O)(=O)c2ccccc2)c1`: the inhibition is -5.81%.

In the case of `COc1ccccc1CNc1nc(Nc2ccccc2Cl)c2sccc2n1`, the inhibition is 60.3% (active).

`CCc1ccccc1NC(=O)c1cc(-c2ccc3c(c2)OCO3)on1`: the inhibition was -0.24%.

Consider `CC(=O)Nc1ccc(-c2csc(NC(=O)Nc3ccccc3)n2)cc1`, for which the inhibition is 60.9% (active).

As to `Cc1ccc(C)c(N2CCN(C(=O)Cn3ncn4cccc4c3=O)CC2)c1`, the inhibition is 10.1%.

In the case of `CCC(=O)OCCCN1C(=O)CCC12CCC(c1ccccc1)CC2` (stereo unspecified), the inhibition is -6.04%.

With `O=C(Nc1ccc(Br)cc1)OCCN1C(=O)CCC12CCC(c1ccccc1)CC2` (stereo unspecified), the inhibition is -11.1%.

On to `COc1ccc(-n2c(SCC(=O)Nc3ccc4cn[nH]c4c3)nnc2-c2cccnc2)cc1`, for which the inhibition was 9.8%.

Consider `Cc1cc(C(=O)COC(=O)CNC(=O)c2ccc(F)cc2)c(C)n1Cc1ccco1`, for which the inhibition is 22.8%.

Take `CCCCC(=O)N[C@@H]1CC[C@@]23CCCN2C(=O)CCC[C@H]3[C@H]1C`: the inhibition is -2.57%.

`C=CCN1C(=O)[C@@H](CC(=O)N2CCN(C(=O)OCC)CC2)[C@]2(C(=O)OCC)CCCCC/C=C/12`: the inhibition was 3.11%.

Turning to `CN(C(=O)CN1CCN(c2cc(-c3ccc(OCc4ccccc4)cc3)ncn2)CC1)c1ccccc1`, the inhibition was 60.6% (active).

In the case of `COc1ccc(S(=O)(=O)N2CCCCC2)cc1NC(=O)C1CC(=O)N(c2ccc3c(c2)OCCO3)C1` (stereo unspecified), the inhibition is 0.74%.

For `CCOC(=O)N1CCN(C(=O)C2CCN(Cc3ccc(OC)cc3OC)CC2)CC1`, the inhibition was 5.07%.

`C=CCOc1ccc(C(=O)Nc2ccccc2C(=O)N2CCCC2)cc1`: the inhibition is -20.6%.

On to `COC(=O)C1CN(CC(C)C)CCS(=O)(=O)N1Cc1ccc(F)cc1` (stereo unspecified), for which the inhibition was 6.54%.

`C#CCNC(=O)C[C@H]1C[C@@]2(C(=O)OC)C(=C[C@H](C(C)C)O[C@@H]2C2CC2)N(Cc2ccco2)C1=O`: the inhibition is -5.51%.

On to `COc1ccc(C2Nc3ccccc3C(=O)N2Cc2cccs2)cc1COc1c(C)cccc1C` (stereo unspecified), for which the inhibition is 14%.

As to `CC[C@@H](C)[C@H](NC(=O)CCc1c(C)c2cc3c4c(oc3c(C)c2oc1=O)CCCC4)C(=O)O`, the inhibition was 39.7% (active).

With `CCN(C(=O)[C@@H](C1CC1)[C@@H](O)c1ccc2ccccc2c1)c1ccccc1`, the inhibition was 8.36%.

As to `O=C(CSc1nnc(-c2ccccn2)n1-c1ccccc1)Nc1ccc2cn[nH]c2c1`, the inhibition is 13.3%.

Regarding `CCn1c(CNC(=O)c2cc(OC)c(OC)c(OC)c2)cc2cc(C)ccc21`, the inhibition is 41.5% (active).

In the case of `COC(=O)[C@]12C[C@H](CC(=O)N3CCN(C(=O)C4CC4)CC3)C(=O)N(CCC3=CCCCC3)C1=C[C@H](C(C)C)O[C@@H]2C1CC1`, the inhibition is 5.77%.

For the compound `COc1ccc(C(=O)Nc2cc(S(=O)(=O)N3CCCC3)ccc2Cl)cc1`, the inhibition was 1.63%.

Consider `COC(=O)C[C@@H]1CC[C@H]2[C@@H](COc3ccc(NS(=O)(=O)CC(F)(F)F)cc3C(=O)N2C)O1`, for which the inhibition is -17.9%.

On to `COC(CNC(=O)[C@H](Cc1ccccc1)NC1(C(=O)NC2CCCCC2)CCCCC1)OC`, for which the inhibition is -36.3%.

For the compound `COc1ccc([C@H]2OC(=O)C[C@H]2C(=O)N2CCN(c3ccccc3F)CC2)cc1OC`, the inhibition was -8.84%.

As to `Cc1ccc(NC(=O)c2ccc(S(=O)(=O)NCC3CCCO3)cc2)cc1C` (stereo unspecified), the inhibition is -13.5%.

In the case of `CCCCN1C(=O)C(=O)N(CC(=O)Nc2cccc(C(C)=O)c2)C1=O`, the inhibition was 0.73%.

Regarding `Cc1ccc(S(=O)(=O)N2CCCCC2)cc1C(=O)N(C)CC(=O)Nc1cccc(F)c1`, the inhibition was -3.43%.

Consider `COc1cc(SC)ccc1C(=O)Nc1nc(C)cs1`, for which the inhibition was 67.9% (active).

Turning to `CC(=O)Nc1ccc(NC(=O)C2CCCN(S(=O)(=O)c3ccc(Cl)cc3)C2)cc1` (stereo unspecified), the inhibition was -3.16%.

Turning to `O=S1(=O)c2ccc(N3CCN(Cc4ccccc4F)CC3)cc2Oc2ccccc2CN1Cc1cn(Cc2ccc(Cl)cc2)nn1`, the inhibition was -6.71%.

Consider `CCC(=O)Nc1ccc2c(c1)C(=O)N(C)[C@@H]1CC[C@@H](CC(=O)NCCc3ccccc3)O[C@H]1CO2`, for which the inhibition was 19%.

For the compound `O=C(NC(Nc1nc2ccc([N+](=O)[O-])cc2s1)(C(F)(F)F)C(F)(F)F)c1ccccc1`, the inhibition was 74.1% (active).

`C=CCOC/C=C/C#CCN(CC=C)Cc1ccc(OC)cc1OC`: the inhibition was -4.38%.

`COC(=O)c1cc(S(=O)(=O)N2CCN(c3ccccc3C)CC2)cn1C`: the inhibition is 10.7%.

For the compound `O=[N+]([O-])c1ccc(N2CCN(c3ccc(F)cc3)CC2)cn1`, the inhibition is -9.2%.

As to `COc1cccc(CNC(=O)CNS(=O)(=O)c2ccc3nc(C)sc3c2)c1OC`, the inhibition is 14.5%.

Take `Cc1ccc(S(=O)(=O)NCc2nc3ccccc3c(=O)n2N)cc1`: the inhibition is 0.39%.

On to `CC[n+]1cc(C)ccc1/C=C/c1ccc(N(C)C)cc1`, for which the inhibition was 74.1% (active).

With `O=C(CSc1nc2ccccc2s1)NN=Cc1ccc(O)cc1O`, the inhibition was -18.2%.

Turning to `CCOC(=O)c1cccc(NC(=O)CN(C)S(=O)(=O)c2ccc(-c3cocn3)s2)c1`, the inhibition is -17.4%.

As for `O=C(Nc1nnc([C@H]2C[C@H](O)[C@@H](CO)O2)s1)c1cccc(Cl)c1`, the inhibition is 7.36%.
